Each sequence was assayed on PPARg:RXRa 90nM:30nM, anti-RXR (NR concentration 90 nM, RXRa partner concentration 30 nM) (assay: PBM binding z-score (relative to random genomic background probes); higher = stronger binding; sequences stand for … in GC…GCGATTGACAGCGTAGAATGAAGG).
Procedure, shortened: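 Antibodies against each partner of ligand-free nuclear receptor dimers (one per run) detected binding on custom Agilent 4×180K protein-binding microarrays after 1 h incubation. The double-stranded probes had 34-nt variable regions carrying direct-repeat seeds, single-nucleotide variants, half-site ablations and random human genomic background sequences. Binding z-scores, from regression-normalized fluorescence, use the random background probes as reference.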
In the case of CCACGGAGGACAGAAGGTCAGAGCTGTCCGCTTT, the PBM binding z-score is reported as 0.384. For ATCTCGAGGTAAAGTTCAGTGAAAGATCGATAGA, the PBM binding z-score was 3.69. Work on CCAGACAGGTGTAAGGTAACTCAGTCTGGTACGC yielded a PBM binding z-score of 0.409. Sequence CGAACTAGGTCATCCAGGACAGTGTATACATTGA has a PBM binding z-score of 5.65. CGAACTAGGTCATCCAGGGCAGTGAATACATTGA showed a PBM binding z-score of 5.95. With GCTTTCGGGTCAAAGGTTATAGCATGAATAGAAT the PBM binding z-score was 10. Work on GCGACTGGGGTAAAGCAGGTTACCATAAGGTTGG yielded a PBM binding z-score of 0.64. For AGAATGAGGTTATGAAGATCAGGGAATTGCGGTC, the PBM binding z-score was 1.61. GGAACGAGGGAAAAGTTGATAGCATCTGTCGACG showed a PBM binding z-score of 3.49. With ATATGTAGGTTAGCTGGGTTCATTCAGACTAGGC the PBM binding z-score was 2.89. With AGAATGAGGTTATAAGTAGATCAGGGAAGAAAGT the PBM binding z-score was 2.45. With TCTAGCAGGCCAAAGGGTCACTCAAGAGGTACGG the PBM binding z-score was 4.89. In the case of GCGACTGGGGCAAAGCAAGTTACCATAAGGTTGG, the PBM binding z-score is reported as 0.301. GTACCAAGGTGAATAGGACGTTGATGAGTAGGCG gave a PBM binding z-score of 0.55. Work on TCAAGTAGGTTACCAATGGGGCATTCAGCTTTCT yielded a PBM binding z-score of 3.02. In the case of TCATATAGGTACTACAGGTGAAAGTCGGCATCTA, the PBM binding z-score is reported as 2.89. In the case of TCATATAAGTAAACAGGTGAAAGTCCGTAAGTTA, the PBM binding z-score is reported as 3.57. Work on TCATGTAGGTAAATGCTAGGTGAAAGTCCGATCT yielded a PBM binding z-score of 2.6. In the case of CCTTACGGGTCACGAGGTTATAGGACGACGAGCG, the PBM binding z-score is reported as 5.65. With ATATCAAGGTGATCGTGAGGTCGTTGATACTAAC the PBM binding z-score was 0.846. Sequence TAGCCTAGGTCATGCGGGCCACTATAGTGTCGGC has a PBM binding z-score of 1.5. In the case of GTACCAAGGTGAAGAGGTCGTTGATGAGTAGGCG, the PBM binding z-score is reported as 1.72.

Reference: the supplement of paper PMC6555819
